Test [1] is described as follows: NCI Yeast Anticancer Drug Screen. Data for the rad50 strain (AID 155).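 Further: 0% = growth of vehicle-only cultures of the same strain.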 Particulars: S. cerevisiae rad50 strain growth inhibition, stronger effect = higher value. In outline: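 Genetically altered yeast (DNA repair pathway); compound treatment; growth inhibition vs vehicle ctrl.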
Test [2] is described as follows: NCI Yeast Anticancer Drug Screen. Data for the mec2-1 strain (AID 157). To be noted: S. cerevisiae mec2-1 strain, stronger effect = higher value. In outline: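 mec2-1 yeast strain, carrying an alteration in DNA damage repair or cell cycle control, was exposed to compounds; growth inhibition was measured relative to vehicle-treated controls.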
The nature of test [3]: NCI Yeast Anticancer Drug Screen. Data for the sgs1 mgt1 strain (AID 161).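 Further: 0% = growth of cultures given vehicle only.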 To be noted: S. cerevisiae sgs1 mgt1 strain, stronger effect = higher value. In outline:
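This yeast growth screen uses a strain with defined DNA-repair lesions; compound-treated growth is compared with vehicle-treated growth.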

Test [4] can be described thus: NCI Yeast Anticancer Drug Screen. Data for the cln2 rad14 strain (AID 165).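 Further: 0% = growth equal to vehicle treated cultures.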 Particulars: S. cerevisiae cln2 rad14 strain, stronger effect = higher value. The gist of the method: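 Yeast carrying cln2 and rad14 alterations (cell cycle control and DNA damage repair) were exposed to compounds. Growth inhibition was measured against vehicle-treated controls.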
Test [5] can be described thus: NCI Yeast Anticancer Drug Screen. Data for the bub3 strain (AID 167). To be noted: S. cerevisiae bub3 mutant strain, stronger effect = higher value. In outline: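 Yeast carrying a defined mutation is treated with each compound, and growth is compared with that of vehicle-exposed cells to give inhibition.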
The nature of test [6]: NCI Yeast Anticancer Drug Screen. Data for the mlh1 rad18 strain (AID 175). Particulars: S. cerevisiae mlh1 rad18 strain growth inhibition, stronger effect = higher value. The gist of the method:
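Growth inhibition of the yeast strain was measured after compound exposure and expressed relative to vehicle-treated controls. The strain carries defined defects in DNA damage repair.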

Where [7] appears, read: at 5.0 µM (retest, dose inferred, filed as 0.5).
[8] abbreviates: at 50.0 µM (retest, dose inferred, filed as 5.0).

The panel holds about 79,000 compounds, 15% with a hit somewhere; the sample as a whole holds those more often. Unmarked numbers belong to inactive results. The source made the active and inactive calls. No stated cut-off is given here; in the data, active means growth inhibition above about 70%; inactive means the rest.

For the compound `Cc1ccc(N2CCN(c3c(N)cncc3Br)CC2)cc1`, the growth inhibition is -4% in test [1] (setting [7]); -4% in test [1] (setting [8]); 94% (active) in test [1] (at 50.0 µM); 6% in test [2] (setting [7]); 14% in test [2] (setting [8]); 97.3% (active) in test [2] (at 50.0 µM). The growth inhibition was 0% in test [3] (setting [7]); 18% in test [3] (setting [8]); 92.8% (active) in test [3] (at 50.0 µM); 0% in test [4] (setting [7]); -15% in test [4] (setting [8]); 46.5% in test [4] (at 50.0 µM). Moreover, the growth inhibition in test [5] (setting [7]) is 19%; in test [5] (setting [8]), 71% (active); in test [5] (at 50.0 µM) it was 96% (active); in test [6] (setting [7]), -4%; in test [6] (setting [8]), -1%; in test [6] (at 50.0 µM), 90.8% (active).

For the compound `CC(C)C(=O)[O][Bi]([c]1ccccc1)[c]1ccccc1`, the growth inhibition is 13% in test [1] (setting [7]); 92% (active) in test [1] (setting [8]); 82% (active) in test [1] (at 50.0 µM); 7% in test [2] (setting [7]); 78% (active) in test [2] (setting [8]); 87.2% (active) in test [2] (at 50.0 µM). In addition, the growth inhibition in test [3] (setting [7]) is -32%; in test [3] (setting [8]) it was 93% (active); in test [3] (at 50.0 µM), 87.5% (active); in test [4] (setting [7]) it was 9%; in test [4] (setting [8]), 90% (active); in test [4] (at 50.0 µM), 85.6% (active). Also, the growth inhibition in test [5] (setting [7]) is 11%; in test [5] (setting [8]), 93% (active); in test [5] (at 50.0 µM) it was 84.5% (active); in test [6] (setting [7]), 15%; in test [6] (setting [8]), 88% (active); in test [6] (at 50.0 µM), 91% (active).

For `O=c1cc(-c2ccccc2)oc(-c2ccccc2)c1`, the growth inhibition in test [1] (setting [7]) was -152%; in test [1] (setting [8]) it was -105%; in test [1] (at 50.0 µM), 82.4% (active); in test [2] (setting [7]), -55%; in test [2] (setting [8]), -50%; in test [2] (at 50.0 µM) it was 19.4%. Moreover, the growth inhibition is -71% in test [3] (setting [7]); -59% in test [3] (setting [8]); 11% in test [3] (at 50.0 µM); -68% in test [4] (setting [7]); -82% in test [4] (setting [8]); -20.1% in test [4] (at 50.0 µM). The growth inhibition in test [5] (setting [7]) is -68%; in test [5] (setting [8]), -56%; in test [5] (at 50.0 µM), 20%; in test [6] (setting [7]), -123%; in test [6] (setting [8]), -103%; in test [6] (at 50.0 µM), 43.6%.

`O=P1(Cc2ccccc2)c2ccccc2-c2ccccc21`: the growth inhibition was -21% in test [1] (setting [7]); 99% (active) in test [1] (setting [8]); 85.6% (active) in test [1] (at 50.0 µM); -17% in test [2] (setting [7]); 99% (active) in test [2] (setting [8]); 91.1% (active) in test [2] (at 50.0 µM). Moreover, the growth inhibition is -24% in test [3] (setting [7]); 97% (active) in test [3] (setting [8]); 88.9% (active) in test [3] (at 50.0 µM); -18% in test [4] (setting [7]); 96% (active) in test [4] (setting [8]); 89.4% (active) in test [4] (at 50.0 µM). For the same compound, the growth inhibition in test [5] (setting [7]) is -33%; in test [5] (setting [8]) it was 99% (active); in test [5] (at 50.0 µM), 88.7% (active); in test [6] (setting [7]) it was 4%; in test [6] (setting [8]) it was 99% (active); in test [6] (at 50.0 µM) it was 84.3% (active).

`CCCCCC1OC1CC1OC1CCCCCCCC(=O)OC` (configuration not stated): the growth inhibition in test [1] (setting [7]) is -2%; in test [1] (setting [8]), 1%; in test [1] (at 50.0 µM), 36.5%; in test [2] (setting [7]) it was -1%; in test [2] (setting [8]), -2%; in test [2] (at 50.0 µM), 18.8%. For the same compound, the growth inhibition in test [3] (setting [7]) was -4%; in test [3] (setting [8]) it was 4%; in test [3] (at 50.0 µM), 40.4%; in test [4] (setting [7]) it was -4%; in test [4] (setting [8]) it was -8%; in test [4] (at 50.0 µM), -27.4%. The growth inhibition was -1% in test [5] (setting [7]); -7% in test [5] (setting [8]); 50.1% in test [5] (at 50.0 µM); 4% in test [6] (setting [7]); 1% in test [6] (setting [8]); 59% in test [6] (at 50.0 µM).

For the compound `CS(=O)(=O)OCCN(CCOS(C)(=O)=O)c1ccc(C=Nc2ccc3oc(=O)ccc3c2)cc1`, the growth inhibition is 32% in test [1] (setting [7]); 97% (active) in test [1] (setting [8]); 52.1% in test [1] (at 50.0 µM); 35% in test [2] (setting [7]); 95% (active) in test [2] (setting [8]); 77.1% (active) in test [2] (at 50.0 µM). For the same compound, the growth inhibition was 22% in test [3] (setting [7]); 86% (active) in test [3] (setting [8]); 65.2% in test [3] (at 50.0 µM); 13% in test [4] (setting [7]); 77% (active) in test [4] (setting [8]); 22.4% in test [4] (at 50.0 µM). Moreover, the growth inhibition in test [5] (setting [7]) is -4%; in test [5] (setting [8]) it was 14%; in test [5] (at 50.0 µM) it was 40.1%; in test [6] (setting [7]) it was 72% (active); in test [6] (setting [8]) it was 97% (active); in test [6] (at 50.0 µM) it was 88.7% (active).

Regarding `CCOC(CN(C)C(=O)Nc1ccc(Cl)c(Cl)c1)OCC`, the growth inhibition in test [1] (setting [7]) is -31%; in test [1] (setting [8]), 52%; in test [1] (at 50.0 µM), 63.7%; in test [2] (setting [7]), 2%; in test [2] (setting [8]), 61%; in test [2] (at 50.0 µM), 32.7%. In addition, the growth inhibition in test [3] (setting [7]) was -15%; in test [3] (setting [8]), 56%; in test [3] (at 50.0 µM), 58.6%; in test [4] (setting [7]), -17%; in test [4] (setting [8]), 45%; in test [4] (at 50.0 µM), 67.8%. The growth inhibition in test [5] (setting [7]) was -26%; in test [5] (setting [8]), 71% (active); in test [5] (at 50.0 µM) it was 54.9%; in test [6] (setting [7]), -25%; in test [6] (setting [8]) it was 84% (active); in test [6] (at 50.0 µM), 38.7%.

Take `COC(=O)/C=N/O`: the growth inhibition in test [1] (setting [7]) is -17%; in test [1] (setting [8]), 7%; in test [1] (at 50.0 µM), -19.4%; in test [2] (setting [7]), -9%; in test [2] (setting [8]), -6%; in test [2] (at 50.0 µM), -6.9%. Moreover, the growth inhibition is -5% in test [3] (setting [7]); -4% in test [3] (setting [8]); 8.85% in test [3] (at 50.0 µM); 7% in test [4] (setting [7]); -1% in test [4] (setting [8]); 0.85% in test [4] (at 50.0 µM). In addition, the growth inhibition in test [5] (setting [7]) is -19%; in test [5] (setting [8]), -1%; in test [5] (at 50.0 µM), -14.9%; in test [6] (setting [7]), -2%; in test [6] (setting [8]), -6%; in test [6] (at 50.0 µM), 36.3%.

Take `CCCCCc1cc(C(=O)OC/C(C)=N/O)c2ccccc2n1`: the growth inhibition in test [1] (setting [7]) was -5%; in test [1] (setting [8]) it was 90% (active); in test [1] (at 50.0 µM), 97.2% (active); in test [2] (setting [7]) it was -9%; in test [2] (setting [8]), 95% (active); in test [2] (at 50.0 µM), 97.5% (active). Moreover, the growth inhibition in test [3] (setting [7]) is -6%; in test [3] (setting [8]), 91% (active); in test [3] (at 50.0 µM) it was 96.5% (active); in test [4] (setting [7]) it was -5%; in test [4] (setting [8]), 92% (active); in test [4] (at 50.0 µM), 83.2% (active). The growth inhibition is -6% in test [5] (setting [7]); 93% (active) in test [5] (setting [8]); 97.8% (active) in test [5] (at 50.0 µM); -6% in test [6] (setting [7]); 93% (active) in test [6] (setting [8]); 97.4% (active) in test [6] (at 50.0 µM).

Values taken from PubChem BioAssay (NCI).
